This note sets out measurements from PubChem BioAssay (EPA / NIEHS).

Assay [1] can be described thus: ATG_GLI_CIS: Attagene CIS-FACTORIAL HepG2 Assay for human Zinc Finger Protein GLI1 (AID 2282945). As to conditions: HepG2, Attagene cis-factorial reporter mRNA, GLI element; actives raise or lower the signal. The method in brief:
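Bidirectional curve fits relative to DMSO, using reporter mRNA levels from RT-PCR plus capillary electrophoresis. Cells were HepG2 transiently carrying cis-regulated reporter constructs, harvested 24 h after dosing.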

Assay [2] deals with Bile acid receptor (Homo sapiens) (UniProt Q96RI1). As to the kind of experiment: ATG_IR1_CIS: Attagene CIS-FACTORIAL HepG2 Assay for human Nuclear Receptor Subfamily 1 Group H Member 4 (NR1H4), IR1 submotif (AID 2282946). As to conditions: IR1 reporter transcription, actives raise or lower the signal. The method in brief:
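HepG2 cells transiently transfected with multiplexed cis-element reporter units read endogenous transcription factor activity. After 24 h compound exposure, reporter mRNA was quantified by RT-PCR, fluorescent labelling, HpaI digestion and capillary electrophoresis; bidirectional fitting versus DMSO baseline.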

Assay [3] is described as follows: ATG_GRE_CIS: Attagene CIS-FACTORIAL HepG2 Assay for human Glucocorticoid Response Elements (GRE) (AID 2282947). The conditions noted are these: HepG2 GRE cis-reporter, Attagene multiplex mRNA; actives raise or lower the signal. The method in brief:
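Reporter transcripts read by RT-PCR with capillary electrophoresis fluorescence after a 24 h chemical exposure of HepG2 cells transiently transfected with multiple cis-element reporter units. Gain or loss fitted against DMSO.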

Assay [4] can be described thus: ATG_ISRE_CIS: Attagene CIS-FACTORIAL HepG2 Assay for human Interferon Regulatory Factor 1 (IRF1) binding to an Interferon-Stimulated Response Element (ISRE) (AID 2282948). As to conditions: HepG2 ISRE cis-reporter (Attagene), mRNA transcription readout; actives raise or lower the signal. Put shortly: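 Endogenous transcription factor activity read as reporter transcript abundance via RT-PCR and capillary electrophoresis. HepG2 cells transiently transfected, 24 h chemical exposure. Gain or loss fitted against DMSO baseline.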

Assay [5] can be described thus: ATG_M_32_CIS: Attagene CIS-FACTORIAL HepG2 Assay for M32 Transcription Factor (Internal Marker) (AID 2282949).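 Further: background control marker of the multiplexed CIS panel rather than a real target.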 As to conditions: HepG2 Attagene cis-factorial M32 reporter, mRNA; actives raise or lower the signal. The method in brief: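 HepG2 transfectants (cis-regulated reporter transcription units) dosed 24 h. Reporter mRNA by RT-PCR plus CE, analysed as gain or loss relative to DMSO.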

Assay [6] in a line: ATG_M_06_CIS: Attagene CIS-FACTORIAL HepG2 Assay for M06 Transcription Factor (Internal Marker) (AID 2282950). As to conditions: HepG2 Attagene CIS-FACTORIAL M06 internal marker reporter; actives raise or lower the signal. Put shortly:
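Read-out is fluorescence of labelled reporter cDNA fragments resolved by capillary electrophoresis after RT-PCR. Cells: HepG2 carrying transfected cis-promoter reporter units, treated 24 h. Gain or loss of signal fitted relative to DMSO.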

Assay [7] has as its target Hypoxia-inducible factor 1-alpha (Homo sapiens) (UniProt Q16665). Description: ATG_HIF1a_CIS: Attagene CIS-FACTORIAL HepG2 Assay for human Hypoxia Inducible Factor 1 (HIF1A) (AID 2282951). As to conditions: HepG2 Attagene cis-factorial HIF1a reporter transcription; actives raise or lower the signal. Put shortly: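 HepG2 cells transiently transfected with multiple cis-regulated reporter transcription units measure endogenous transcription factor activity. After 24 h exposure, reporter mRNA is quantified by RT-PCR with 6-FAM labelling, HpaI digestion and capillary electrophoresis. Bidirectional fitting against DMSO.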

Assay [8] concerns the target Hepatocyte nuclear factor 6 (Homo sapiens) (UniProt Q9UBC0). As to the kind of experiment: ATG_HNF6_CIS: Attagene CIS-FACTORIAL HepG2 Assay for human Hepatocyte Nuclear Factor 6 (HNF6) (AID 2282952). As to conditions: HepG2 Attagene cis-factorial HNF6 reporter transcription; actives raise or lower the signal. The method in brief:
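Endogenous transcription factor activity in human HepG2 liver cells was captured through cis-regulated reporter constructs. After 24 h treatment, reporter mRNA was measured by RT-PCR with capillary electrophoresis, and activity was fitted in both directions relative to DMSO.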

For assay [9], the target named is Heat shock factor protein 1 (Homo sapiens) (UniProt Q00613). As to the kind of experiment: ATG_HSE_CIS: Attagene CIS-FACTORIAL HepG2 Assay for human Heat Shock Transcription Factor 1 (HSE) (AID 2282953). As to conditions: HepG2 HSE cis-reporter, Attagene RNA transcription; actives raise or lower the signal. Put shortly: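 HepG2, transient MRTU transfection, cis-promoter reporters (endogenous TF activity). 24 h compound. RNA → oligo(dT) RT → PCR → 6-FAM primer extension → HpaI cut → CE. Bidirectional fit vs DMSO.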
Chain of Heat shock factor protein 1 (Homo sapiens) (Q00613 whole entry, looked up): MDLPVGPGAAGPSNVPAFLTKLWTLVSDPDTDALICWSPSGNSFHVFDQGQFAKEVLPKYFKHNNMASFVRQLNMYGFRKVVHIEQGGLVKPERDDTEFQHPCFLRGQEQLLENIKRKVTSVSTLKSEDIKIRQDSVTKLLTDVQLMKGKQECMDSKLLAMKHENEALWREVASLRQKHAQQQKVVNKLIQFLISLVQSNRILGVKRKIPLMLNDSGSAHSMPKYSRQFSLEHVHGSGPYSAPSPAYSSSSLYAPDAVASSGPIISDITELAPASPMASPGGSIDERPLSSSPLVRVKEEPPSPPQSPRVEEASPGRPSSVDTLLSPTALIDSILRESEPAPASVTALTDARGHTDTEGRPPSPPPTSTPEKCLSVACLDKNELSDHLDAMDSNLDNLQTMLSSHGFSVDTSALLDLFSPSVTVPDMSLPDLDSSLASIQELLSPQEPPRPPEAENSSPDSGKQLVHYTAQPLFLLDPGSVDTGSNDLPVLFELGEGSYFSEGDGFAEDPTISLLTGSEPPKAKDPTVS

A short description of assay [10]: ATG_MRE_CIS: Attagene CIS-FACTORIAL HepG2 Assay for human Metal Responsive Element (MRE) (AID 2282954). The conditions noted are these: HepG2 MRE cis-reporter transcription, Attagene multiplex; actives raise or lower the signal. Put shortly: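 Endogenous MRE-dependent transcription read as reporter mRNA in transiently transfected human HepG2 cells at 24 h. RNA reverse-transcribed, PCR-amplified, labelled and resolved by capillary electrophoresis; gain or loss relative to DMSO.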

Assay [11] has as its target Paired box protein Pax-6 (Homo sapiens) (UniProt P26367). Description: ATG_Pax6_CIS: Attagene CIS-FACTORIAL HepG2 Assay for human Paired Box 6 (PAX6) (AID 2282956). As to conditions: HepG2 CIS-FACTORIAL PAX6 reporter transcription, RNA readout; actives raise or lower the signal. The method in brief: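 Read-out is reporter transcript level, measured by RT-PCR with fluorescent primer extension and capillary electrophoresis after 24 h dosing of transfected HepG2 cells. Activity in either direction fitted relative to DMSO control.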

Assay [12] can be described thus: ATG_PXRE_CIS: Attagene CIS-FACTORIAL HepG2 Assay for human Pregnane X Receptor Element (PXRE) (AID 2282957). The conditions noted are these: HepG2 Attagene CIS-FACTORIAL PXRE reporter, mRNA; actives raise or lower the signal. The method in brief:
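Endogenous transcription factor activity in HepG2 was gauged through induction of reporter mRNA driven by a cis-regulating promoter element, sampled 24 h post-treatment. Activity was fitted in both directions against DMSO negative control.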

Assay [13] is described as follows: ATG_PPRE_CIS: Attagene CIS-FACTORIAL HepG2 Assay for human Peroxisome Proliferator-activated Response Element (PPRE) (AID 2282958). The conditions noted are these: HepG2 PPRE cis-element reporter, Attagene transcription factor profiling; actives raise or lower the signal. Put shortly:
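HepG2 cells are transiently transfected with multiplexed cis-promoter reporter units to report endogenous PPAR activity. After 24 h dosing, reporter mRNA is read by RT-PCR and capillary electrophoresis. Fitting is bidirectional against DMSO.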

Assay [14] can be described thus: ATG_RORE_CIS: Attagene CIS-FACTORIAL HepG2 Assay for human RAR-related Orphan Receptor Element (RORE) (AID 2282959). As to conditions: HepG2 Attagene cis-factorial RORE reporter, mRNA; actives raise or lower the signal. The method in brief: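 HepG2 cells carrying transiently transfected cis-regulated reporter units; RORE-driven reporter mRNA quantified 24 h post-dosing by RT-PCR, 6-FAM primer extension, HpaI digestion and capillary electrophoresis. Bidirectional fit versus DMSO.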

A short description of assay [15]: ATG_Sox_CIS: Attagene CIS-FACTORIAL HepG2 Assay for human SRY-box transcription factor (SOX) (AID 2282960). As to conditions: HepG2 Attagene cis-factorial SOX reporter, mRNA; actives raise or lower the signal. Put shortly: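 HepG2 cells transiently transfected with multiple cis-regulated reporter units, then dosed for 24 h. Reporter mRNA quantified by RT-PCR, fluorescent labelling, HpaI digestion and capillary electrophoresis; bidirectional fit versus DMSO.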

Assay [16] concerns the target Transcription factor Sp1 (Homo sapiens) (UniProt P08047). As to the kind of experiment: ATG_Sp1_CIS: Attagene CIS-FACTORIAL HepG2 Assay for human Specificity Protein 1 (Sp1) (AID 2282961). The conditions noted are these: HepG2 Sp1 cis-reporter transcription, actives raise or lower the signal. Put shortly: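 HepG2 cells transiently transfected with multiplexed cis-regulated reporter constructs, chemical exposure 24 h. Reporter mRNA quantified by RT-PCR with capillary electrophoresis; bidirectional fit relative to DMSO.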

Assay [17] can be described thus: ATG_SREBP_CIS: Attagene CIS-FACTORIAL HepG2 Assay for human Sterol Regulatory Element Binding (SREBP) (AID 2282962). The conditions noted are these: HepG2 Attagene cis-factorial SREBP reporter, mRNA; actives raise or lower the signal. The method in brief:
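Endogenous SREBP activity read as cis-element-driven reporter transcript in transiently transfected HepG2, 24 h post-dosing; quantified via RT-PCR plus capillary electrophoresis of fluorescent fragments. Gain or loss of signal fitted relative to DMSO baseline.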

Assay [18] addresses Signal transducer and activator of transcription 3 (Homo sapiens) (UniProt P40763). As to the kind of experiment: ATG_STAT3_CIS: Attagene CIS-FACTORIAL HepG2 Assay for human Signal Transducer and Activator of Transcription 3 (STAT3) (AID 2282963). As to conditions: HepG2, Attagene cis-factorial STAT3 reporter transcription; actives raise or lower the signal. Put shortly:
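Readout is reporter transcript quantified by RT-PCR and capillary electrophoresis, with 6-FAM primer extension and HpaI digestion. Total RNA is taken 24 h after dosing transiently transfected HepG2 carrying cis-regulated reporter units. Bidirectional fit against DMSO.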

Assay [19] is described as follows: ATG_TA_CIS: Attagene CIS-FACTORIAL HepG2 Assay for human TA Basal Promoter (AID 2282964). As to conditions: HepG2 Attagene CIS-factorial TA basal promoter reporter; actives raise or lower the signal. Put shortly:
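Read-out: fluorescent reporter-transcript fragments resolved by capillary electrophoresis after RT-PCR and HpaI digestion. Source: HepG2 cells carrying transiently transfected multi-reporter cis constructs, treated 24 h. Endpoint fitted bidirectionally relative to DMSO.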

Assay [20] is described as follows: ATG_PBREM_CIS: Attagene CIS-FACTORIAL HepG2 Assay for human Phenobarbital-responsive Enhancer Module (PBREM) (AID 2282955). The conditions noted are these: HepG2 PBREM cis-reporter, Attagene multiplexed transcription; actives raise or lower the signal. The method in brief: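 HepG2 cells transiently transfected with multiple cis-regulated reporter units measure endogenous transcription factor activity; 24 h compound exposure. Reporter mRNA quantified by RT-PCR, fluorescent labelling, HpaI digestion and capillary electrophoresis; bidirectional fit versus DMSO.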

Activity calls are given as the source filed them. How the source made its calls: active means hit-call score of the fitted dose curve at least 0.9, where 1 is the maximum; inactive means score below 0.9.

Chain of Signal transducer and activator of transcription 3 (Homo sapiens) (P40763 whole entry, looked up): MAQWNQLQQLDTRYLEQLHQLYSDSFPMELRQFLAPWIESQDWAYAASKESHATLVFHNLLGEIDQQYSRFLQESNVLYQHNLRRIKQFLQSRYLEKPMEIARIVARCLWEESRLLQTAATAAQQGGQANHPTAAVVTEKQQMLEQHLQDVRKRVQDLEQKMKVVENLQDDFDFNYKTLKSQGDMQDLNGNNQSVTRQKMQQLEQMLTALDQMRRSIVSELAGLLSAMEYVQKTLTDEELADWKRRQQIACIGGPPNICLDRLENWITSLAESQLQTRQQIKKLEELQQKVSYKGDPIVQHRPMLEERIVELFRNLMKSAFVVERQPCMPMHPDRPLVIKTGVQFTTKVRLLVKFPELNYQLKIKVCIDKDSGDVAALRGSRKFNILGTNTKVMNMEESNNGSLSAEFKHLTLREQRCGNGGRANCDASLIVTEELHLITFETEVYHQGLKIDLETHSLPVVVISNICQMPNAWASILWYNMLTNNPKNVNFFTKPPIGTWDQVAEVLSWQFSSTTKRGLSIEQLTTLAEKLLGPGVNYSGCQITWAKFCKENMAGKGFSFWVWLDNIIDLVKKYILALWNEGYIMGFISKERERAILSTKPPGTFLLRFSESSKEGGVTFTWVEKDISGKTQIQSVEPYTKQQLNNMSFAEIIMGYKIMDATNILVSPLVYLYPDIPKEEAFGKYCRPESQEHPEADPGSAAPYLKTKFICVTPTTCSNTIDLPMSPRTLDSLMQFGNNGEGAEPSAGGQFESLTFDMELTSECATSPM
Chain of Bile acid receptor (Homo sapiens) (Q96RI1 whole entry, looked up): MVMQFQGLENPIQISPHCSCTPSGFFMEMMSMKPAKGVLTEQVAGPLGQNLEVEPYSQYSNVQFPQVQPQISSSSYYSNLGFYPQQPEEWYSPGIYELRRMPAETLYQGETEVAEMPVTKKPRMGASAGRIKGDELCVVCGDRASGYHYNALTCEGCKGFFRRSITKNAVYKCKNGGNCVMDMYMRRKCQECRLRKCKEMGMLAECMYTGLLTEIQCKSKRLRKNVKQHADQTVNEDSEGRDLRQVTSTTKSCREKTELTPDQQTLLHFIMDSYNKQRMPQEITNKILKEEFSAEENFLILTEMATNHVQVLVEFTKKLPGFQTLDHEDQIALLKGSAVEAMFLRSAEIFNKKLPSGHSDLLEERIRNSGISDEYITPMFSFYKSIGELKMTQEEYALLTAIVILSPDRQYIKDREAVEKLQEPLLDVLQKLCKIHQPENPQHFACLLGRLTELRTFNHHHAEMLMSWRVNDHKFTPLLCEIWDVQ
Chain of Paired box protein Pax-6 (Homo sapiens) (P26367 whole entry, looked up): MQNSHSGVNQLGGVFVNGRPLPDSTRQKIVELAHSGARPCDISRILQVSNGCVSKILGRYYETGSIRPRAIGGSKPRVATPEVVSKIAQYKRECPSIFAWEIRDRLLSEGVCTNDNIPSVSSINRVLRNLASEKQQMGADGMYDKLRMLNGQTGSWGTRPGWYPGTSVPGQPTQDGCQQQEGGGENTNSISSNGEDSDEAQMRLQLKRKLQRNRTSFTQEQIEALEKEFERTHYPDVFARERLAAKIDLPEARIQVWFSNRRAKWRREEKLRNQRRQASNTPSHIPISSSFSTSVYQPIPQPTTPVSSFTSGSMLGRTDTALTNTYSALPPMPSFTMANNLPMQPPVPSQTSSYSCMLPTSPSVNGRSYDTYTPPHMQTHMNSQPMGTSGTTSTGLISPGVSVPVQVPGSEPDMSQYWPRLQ
Chain of Transcription factor Sp1 (Homo sapiens) (P08047 whole entry, looked up): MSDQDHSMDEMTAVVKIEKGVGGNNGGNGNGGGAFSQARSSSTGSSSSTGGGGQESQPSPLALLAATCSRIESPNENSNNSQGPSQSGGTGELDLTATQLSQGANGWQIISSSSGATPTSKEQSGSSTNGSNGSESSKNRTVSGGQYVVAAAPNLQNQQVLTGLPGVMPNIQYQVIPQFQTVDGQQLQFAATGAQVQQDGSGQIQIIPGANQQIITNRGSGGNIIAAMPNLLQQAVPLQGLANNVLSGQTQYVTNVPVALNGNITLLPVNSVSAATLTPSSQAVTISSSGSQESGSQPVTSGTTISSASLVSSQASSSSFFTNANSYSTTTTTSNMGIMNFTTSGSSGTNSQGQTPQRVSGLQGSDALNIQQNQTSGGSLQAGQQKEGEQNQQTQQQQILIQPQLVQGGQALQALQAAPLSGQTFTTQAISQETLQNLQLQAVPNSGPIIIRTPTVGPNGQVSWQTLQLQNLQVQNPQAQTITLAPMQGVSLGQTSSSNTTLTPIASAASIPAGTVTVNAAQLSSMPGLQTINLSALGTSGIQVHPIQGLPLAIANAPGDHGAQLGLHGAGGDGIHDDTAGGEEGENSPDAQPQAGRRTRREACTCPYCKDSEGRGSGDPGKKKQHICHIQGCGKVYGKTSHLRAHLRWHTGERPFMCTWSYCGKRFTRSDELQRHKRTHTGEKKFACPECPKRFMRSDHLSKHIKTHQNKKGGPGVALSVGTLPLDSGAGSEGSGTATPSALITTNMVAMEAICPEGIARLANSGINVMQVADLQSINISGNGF
Chain of Hypoxia-inducible factor 1-alpha (Homo sapiens) (Q16665 whole entry, looked up): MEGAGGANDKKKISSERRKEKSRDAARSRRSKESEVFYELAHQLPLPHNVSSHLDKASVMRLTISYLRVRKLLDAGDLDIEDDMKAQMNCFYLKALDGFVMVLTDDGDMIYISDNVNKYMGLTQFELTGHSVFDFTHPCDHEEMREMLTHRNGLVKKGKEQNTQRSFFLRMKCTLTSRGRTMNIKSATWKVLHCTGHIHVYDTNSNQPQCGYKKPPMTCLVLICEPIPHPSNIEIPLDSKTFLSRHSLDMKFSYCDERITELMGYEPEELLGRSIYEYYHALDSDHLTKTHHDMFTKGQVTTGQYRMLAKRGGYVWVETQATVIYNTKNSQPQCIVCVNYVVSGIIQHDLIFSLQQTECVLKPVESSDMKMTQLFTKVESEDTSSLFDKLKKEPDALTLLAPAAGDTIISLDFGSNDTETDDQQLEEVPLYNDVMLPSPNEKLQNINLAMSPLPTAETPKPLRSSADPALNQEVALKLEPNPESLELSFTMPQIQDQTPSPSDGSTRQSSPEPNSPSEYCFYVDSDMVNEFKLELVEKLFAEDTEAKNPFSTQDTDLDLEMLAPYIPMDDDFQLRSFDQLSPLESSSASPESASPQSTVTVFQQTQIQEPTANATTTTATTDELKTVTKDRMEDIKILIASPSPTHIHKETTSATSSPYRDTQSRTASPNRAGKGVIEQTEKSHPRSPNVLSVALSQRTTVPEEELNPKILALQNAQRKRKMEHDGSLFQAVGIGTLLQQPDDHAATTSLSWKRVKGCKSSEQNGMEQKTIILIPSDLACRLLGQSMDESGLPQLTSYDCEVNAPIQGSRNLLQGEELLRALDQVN
Chain of Hepatocyte nuclear factor 6 (Homo sapiens) (Q9UBC0 whole entry, looked up): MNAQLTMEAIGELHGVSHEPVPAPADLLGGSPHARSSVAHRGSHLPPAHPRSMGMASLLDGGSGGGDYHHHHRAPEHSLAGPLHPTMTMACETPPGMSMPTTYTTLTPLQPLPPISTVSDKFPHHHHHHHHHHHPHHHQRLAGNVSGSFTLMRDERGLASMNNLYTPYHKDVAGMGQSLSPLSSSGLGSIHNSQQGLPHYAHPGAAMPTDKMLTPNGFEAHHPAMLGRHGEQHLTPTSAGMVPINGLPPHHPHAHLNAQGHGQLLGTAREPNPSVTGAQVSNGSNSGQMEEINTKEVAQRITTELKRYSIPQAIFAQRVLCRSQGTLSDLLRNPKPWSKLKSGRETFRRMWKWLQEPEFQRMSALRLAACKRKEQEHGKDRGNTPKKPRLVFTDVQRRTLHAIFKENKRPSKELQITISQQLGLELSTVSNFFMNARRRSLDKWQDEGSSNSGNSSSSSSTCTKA

On to `Cc1cccc(C)n1`, for which the result in assay [1], in [2], in assay [3], in [4], in assay [5] and in [6] was inactive. The call in assay [7], in [8], in [9], in assay [10], in [11] and in [12] was inactive. Moreover, the result in [13], in [14], in assay [15], in [16], in assay [17] and in assay [18] was inactive. Besides, in assay [19], the call was inactive.

On to `O=C(Cl)C(F)(F)C(F)(F)C(F)(F)C(F)(F)C(F)(F)C(F)(F)F`, for which the compound was classed as inactive in [1], in [2], in assay [3], in [4], in [5] and in [6]. For the same compound, the compound was called inactive in assay [7], in assay [8], in assay [9], in [10], in assay [11] and in assay [12]. Further, the result in assay [14], in assay [15], in assay [16], in assay [17], in [18] and in assay [19] was inactive. Further, the AC50 in assay [13] was 60.3 µM (active).

In the case of `COCCC(=O)OC`, the outcome in [1], in [2], in [3], in assay [4], in assay [5] and in [6] was inactive. Moreover, the compound was classed as inactive in assay [7], in assay [8], in assay [9], in assay [10], in assay [11] and in assay [12]. The compound was classed as inactive in assay [13], in [14], in assay [15], in assay [16], in [17] and in assay [18].

As for `Brc1ccccn1`, the call in assay [1], in [2], in assay [3], in [4], in assay [5] and in assay [6] was inactive. Further, the call in assay [7], in [8], in assay [9], in [10], in assay [20] and in assay [12] was inactive. Also, the compound was called inactive in assay [13], in assay [14], in assay [15], in assay [16], in assay [17] and in [18]. In addition, the compound was classed as inactive in assay [19].

`O=S(=O)(O)CCC(F)(F)C(F)(F)C(F)(F)C(F)(F)F`: the outcome in [1], in assay [2], in [3], in assay [4], in assay [5] and in [6] was inactive. Besides, the outcome in assay [7], in assay [8], in assay [9], in [10], in assay [20] and in assay [11] was inactive. In addition, the compound was called inactive in [12], in assay [13], in [14], in assay [15], in [16] and in [17]. In addition, the compound was called inactive in assay [19].

Consider `CN(N=O)C(=O)N[C@@H]1[C@@H](O)[C@H](O)[C@@H](CO)O[C@@H]1O`, for which the call in assay [1], in [2], in assay [3], in assay [4], in [5] and in [6] was inactive. Also, the outcome in assay [7], in [8], in assay [9], in assay [10], in assay [20] and in [12] was inactive. Moreover, the call in [13], in assay [14], in assay [15], in assay [16], in assay [17] and in assay [18] was inactive.

On to `NC(O)(C(F)(F)F)C(F)(F)F`, for which the outcome in assay [1], in [2], in [3], in [4], in [5] and in assay [6] was inactive. For the same compound, the compound was classed as inactive in assay [7], in assay [8], in assay [9], in [10], in assay [20] and in assay [12]. Moreover, the outcome in [13], in assay [14], in assay [15], in [16], in [17] and in assay [18] was inactive.
